# Source: PubChem BioAssay
# Most compounds without a hit are left out; they make up all but 12% or so of the library.
# BAZ2B inh: inhibitors of human BAZ2B bromodomain | actives 4.4% (n = 360,000) | AlphaScreen BAZ2B-H3K14Ac peptide displacement | Potency, µM (doses to about 114 µM), inactives show at the top dose activity change, negative = inhibition, hits mostly inhibitors; further: on the % scale 0 is the no-effect control and ±100 the full control effect; nearly all actives have a fitted effect of over 60% in size
#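 AlphaScreen displacement: compounds (up to 110uM) incubated 30 min at room temperature with a preformed 50 nM BAZ2B/50 nM biotinylated H3K14Ac peptide complex in PBS pH 7.4 with Tween-20. Donor and acceptor beads at 10 ug/mL final added, 20 min light-protected before reading.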
# HP1b chromo inh: inhibitors of HP1-beta chromodomain binding to methylated histone tails; P83916; AlphaScreen HP1-beta / biotin-H3K9me3 peptide binding; Potency, µM (highest dose often 114 µM), without a hit: top-dose activity change, negative = inhibition, actives largely listed as inhibitors; actives 0.56% (n = 390,000); further: nearly all actives have a fitted effect of over 70% in size
# Target sequence (P83916 whole entry, looked up): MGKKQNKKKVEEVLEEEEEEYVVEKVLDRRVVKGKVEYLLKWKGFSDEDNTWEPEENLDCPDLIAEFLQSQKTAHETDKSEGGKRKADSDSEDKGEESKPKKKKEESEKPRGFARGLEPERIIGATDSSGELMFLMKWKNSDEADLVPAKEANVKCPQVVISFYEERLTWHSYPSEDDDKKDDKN
#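 AlphaScreen: HP1-beta (50 nM) preformed 30 min with biotin-H3(1-18)K9me3 peptide (50 nM) in PBS pH 7.4, 0.01% Tween-20. Compound added for 30 min at RT, then streptavidin donor/nickel chelate acceptor beads (10 ug/mL) for 30 min.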
# G9a block: G9a (human) methyltransferase inhibition. G9a H3K9 monomethylation, AlphaScreen, 2 h. Potency, µM (highest dose often 102 µM), for the others: at the highest dose activity, negative = inhibition, actives largely listed as inhibitors. actives 8.8% (n = 350,000). AID 504332; further: on the % scale 0 is the no-effect control and ±100 the full control effect; nearly all actives have a fitted effect of over 75% in size
# Target sequence (Q96KQ7 913-1193 limits assumed): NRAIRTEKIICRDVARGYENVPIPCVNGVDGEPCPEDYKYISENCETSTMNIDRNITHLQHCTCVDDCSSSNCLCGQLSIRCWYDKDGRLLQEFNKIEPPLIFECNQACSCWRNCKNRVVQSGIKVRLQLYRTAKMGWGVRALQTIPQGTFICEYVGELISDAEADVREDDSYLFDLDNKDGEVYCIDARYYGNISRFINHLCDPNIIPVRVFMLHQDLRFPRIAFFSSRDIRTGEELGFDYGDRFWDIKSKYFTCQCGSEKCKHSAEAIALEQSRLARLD
#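 Quantitative HTS format: methyltransferase activity on a biotin-tagged H3K9 peptide is measured by AlphaScreen, using a rabbit anti-monomethyl-H3K9 antibody with streptavidin donor and anti-IgG acceptor beads. Final levels are 20 nM enzyme, 500 nM peptide, 20 uM SAM; 2 h RT.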
# TDP1 block: inhibitors of human tyrosyl-DNA phosphodiesterase TDP1 | recombinant TDP1, AlphaScreen DNA substrate cleavage | Potency, µM (series often up to 130 µM), for the others: at the highest dose activity change, negative = inhibition, usual class: inhibitors | actives 0.28% (n = 350,000) | AID 485290; further: on the % scale 0 is the no-effect control and ±100 the full control effect; nearly all actives have a fitted effect of over 40% in size
#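 E. coli-derived human Tdp1, 1 nM final. Cpd preinc 15 min RT; substrate 15 nM final, 5 min RT; AS bead mix 10 ug/ml final, 10 min RT. Signal loss = tyrosine-FITC cleavage. No-enzyme wells = max signal.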
# Sfp inh: inhibitors of Bacillus subtilis Sfp phosphopantetheinyl transferase | Q9F4F7 | Potency, µM, without a hit: largest response in the series, negative = inhibition, hits mostly inhibitors | actives 3.5% (n = 310,000) | Biochemical Sfp PPTase activity, qHTS;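 further: the enzyme is Sfp with the accession as filed and its product quenches rhodamine fluorescence; 0% = enzyme reaction without inhibitor and -100% = no enzyme wells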
#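 Compounds were incubated with enzyme (final 15 nM) for 15 min at room temperature before substrate addition started the reaction. Fluorescence at 525 nm excitation, 598 nm emission was recorded immediately and after 30 minutes.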
# JMJD2A Tudor inh: blocks the human JMJD2A Tudor domain; O75164; AlphaScreen JMJD2A-Tudor / H3K4me3 peptide binding; Potency, µM (highest dose often 114 µM), for the others: top-dose activity change, negative = inhibition, most hits filed as inhibitors; actives 4.4% (n = 390,000); further: on the % scale 0 is the no-effect control and ±100 the full control effect; nearly all actives have a fitted effect of over 50% in size
# Active calls of the source: *; ? = inconclusive; nt = no result given; ! = not confirmed by another sample; [ ] = remark or other dose. The call rests on the fitted dose curve; in most records, active means well fitted curve in the direction sought with a large enough effect; inconclusive means small, poorly fitted or top-dose-only effect, or another doubt; inactive means no such curve, though single readings can be large; an effect the other way counts as inactive or inconclusive. Potency means the concentration at half of the fitted maximal effect.
SMILES,BAZ2B inh,HP1b chromo inh,G9a block,TDP1 block,Sfp inh,JMJD2A Tudor inh
Clc1ccc(CN2CCC(Cc3ccccc3)CC2)cc1,32µM*,?,4.5µM*,0%,?,20µM*
CCn1cnc2cc(NCc3cccs3)ccc21,?,7%,45µM*,-4%,12%,-32%
CC(C)(C)CC(=O)Nc1cc(S(=O)(=O)N2CCOCC2)ccc1N1CCCC1,-9%,18%,?,nt,?,-2%
CCc1ccc(NC(=S)N(Cc2ccc(Cl)cc2)Cc2ccc(C(=O)O)cc2)cc1,-13%,-17%,-36%,7%,18µM*,-30%
COC(=O)c1sc(=S)n(-c2cc(F)ccc2F)c1N,56µM*,?,12%[0.501 µM],-2%,50µM*,?
O=S(=O)(Oc1ccc(Cl)cc1)c1cccc2cccnc12,5%,39%,28%,3%,4%,6%
Cc1cc(NS(=O)(=O)c2ccc(Nc3nc(-c4sc(NC(=O)c5ccccc5)nc4C)cs3)cc2)no1,?,nt,?,9%,?,nt
COc1ccc(CN(C)C(=O)C23CC4CC(CC(Cl)(C4)C2)C3)c(OC)c1OC,10%,24%,?,3%,-7%,0%
CCOc1ccccc1NC(=O)c1nc(S(=O)(=O)Cc2cccc(C)c2)ncc1Cl,-30%,29%,56µM*!,5%,-3%,?
CC(C)CN1C(=O)CC(Sc2ccccc2C(=O)O)C1=O (configuration not stated),-11%,46%,1.1µM*,5%,-5%,-25%
O=C(NC(=S)Nc1nc(-c2ccccc2)cs1)c1ccco1,-25%,10%,27%[59 µM],6%,50µM*,-8%
CCOC(=O)c1c(NC(C)=O)sc2c1CCN(Cc1ccccc1)C2,-3%,23%,nt,nt,1%,-25%
COc1ccc(NC(=O)CN(C)C(=O)c2cccc(S(=O)(=O)N3CCN(Cc4ccccc4)CC3)c2)cc1,?,11%,18µM*,6%,50µM*,-22%
COc1ccc(OC)c(C(C(=O)NC2CCCCC2)N(C(=O)c2ccccn2)c2cccnc2)c1 (configuration not stated),-11%,-18%,25%[59 µM],1%,21%,-15%
CCc1cc(=O)oc2cc(C)cc(OCc3nn[nH]n3)c12,5%,40%,45µM*,2%,10%,-3%
CC(C)(C)C(=O)c1sc(Nc2ccccc2)nc1N,50µM*,?,25µM*,8%,?,56µM*
COc1cc(/C=N/n2c(C)nc3ccccc3c2=O)cc(OC)c1O,-27%,44%,13µM*,nt,-3%,-22%
O=c1c2cc(Cl)ccc2nc(-c2ccc(Cl)c(Cl)c2)n1O,?,24%,41%[12.7 µM],nt,19%,-22%
CC1=C(c2ccc(Cl)cc2)[N+](=O)C(C)(C)N1[O-],-2%,-11%,50µM*,-5%,-4%,-26%
COc1ccc(CNc2oc(-c3ccc(COc4ccc(OC)cc4)o3)nc2C#N)cc1,?,?,?,7%,nt,?
O=C(CSc1nc2c([nH]c3ccccc32)c(=O)n1-c1cccc(Cl)c1)N1CCCC1,-19%,27%[57 µM],-5%[59 µM],3%,nt,-15%
COc1ccc(/C(O)=C2/C(=O)C(=O)N(CCCN(C)C)C2c2ccc(C)o2)cc1Cl (configuration not stated),2%,nt,45µM*,2%,89µM*,nt
COc1ccc(CC(=O)Oc2ccc(C)cc2Br)cc1OC,50µM*,?,-23%,9%,-1%,22%
Cc1n[nH]c(C)c1Sc1ccccc1N=Cc1cc(Cl)cc([N+](=O)[O-])c1O,-10%,-11%,?,2%,14%,?
CCOC(=O)c1ccc(CN(Cc2ccc(Br)cc2)S(=O)(=O)c2cccc(Cl)c2C)cc1,0%,8%,27%[59 µM],5%,nt,13%
SMILES,BAZ2B inh,HP1b chromo inh,G9a block,TDP1 block,Sfp inh,JMJD2A Tudor inh
Cc1ccccc1NC(=O)c1nc2nccc(C)n2n1,-2%,nt,5%,5%,-1%,nt
O=C(OCC#CCSc1nnc(-c2cccc3ccccc23)o1)c1sc2ccccc2c1Cl,nt,nt,nt,-2%,nt,3%
COc1ccc(/C=C2\N=C(C)OC2=O)cc1OC(C)=O,-2%,10%,28µM*,nt,-17%,-14%
COc1cccc(C2c3c(ncn(-c4cccc(Cl)c4)c3=N)Oc3ccc4ccccc4c32)c1 (configuration not stated),nt,nt,nt,7%,nt,?
COc1ccc(-c2cc(C(F)(F)F)nc(SCC(=O)Nc3sc4c(c3C#N)CCC4)n2)cc1,9%,-25%,11µM*,-3%,-3%,-29%
CCc1ccccc1Nc1nc(N)nc(CSCC(=O)c2cc(C)n(C)c2C)n1,56µM*,-14%,?,3%,-19%,?
Cc1ccc(NC(=O)C2C3C=CC(O3)C2C(=O)O)cc1C (configuration not stated),89µM*,33%,3%[0.501 µM],nt,16%,-10%
Cc1ccc(-c2nc3cnccn3c2Nc2ccc3c(c2)OCO3)o1,50µM*,-17%,32µM*,9%,35µM*,?
CC(=O)N1CCN(C(=O)c2cccc(S(=O)(=O)NCc3ccccc3)c2)CC1,20%,13%,-45%,nt,nt,4%
Cc1ccc(Cl)cc1N1CCN(C(=O)CCC(=O)O)CC1,-12%,32%,6%,3%,-5%,-9%
O=C(CSc1nnc(CNC(=O)c2c(F)cccc2F)o1)NCc1ccco1,71µM*,7%,nt,50µM*,11%,-23%
